Assay [1] can be described thus: AP1 Signaling Pathway (AID 357).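 Further: ME-180 reporter cells stimulated with EGF at its EC50 level; on the % scale 0 is the no-effect control and ±100 the full control effect.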 In outline: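 A ratiometric CCF4 readout (405 nm excitation; 460 and 530 nm emission) quantified AP-1-driven beta-lactamase in ME-180 cells after 5 h with compound and EC50 EGF; AC50 values were derived for activators and inhibitors.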
Assay [2] concerns the target Cytochrome P450 1A2 (Homo sapiens) (UniProt P05177). In words: p450-cyp1a2 (AID 410; calls by dose curve;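 further: -100% = full effect of reference inhibitor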). A digest of the protocol: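 20nM CYP1A2, 100uM Luciferin-ME (=Km), 100mM KPO4; cpd 10 min RT; +NADPH regen, 60 min RT; stop/detect 20 min; luminescence. Normalized to furafylline 57 uM = full inhibition.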
Assay [3] can be described thus: NFAT Signaling Pathway (AID 444).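 Further: carbachol stimulus at about its EC50 of 1 µM final; on the % scale 0 is the no-effect control and ±100 the full control effect.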 As to conditions: Jurkat NFAT-bla M1, carbachol, beta-lactamase ratio, 5 h; at 17.2 µM (top of the series). A digest of the protocol: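 Read-out: CCF4 FRET ratio (460 nm/530 nm) after 1 h RT dye loading, used for %activity and AC50 from titration series. Cells: Jurkat NFAT-β-lactamase/M1 line, treated with compound plus 1 uM carbachol for 5 h, 37 °C.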

Assay [4] in a line: Stat Signaling Pathway (AID 446).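 Further: ME-180 cervical cancer cells given 40 pM IL-6 alongside compound; SIE-controlled beta-lactamase reporter measured as 460/530 nm FRET emission ratio; on the % scale 0 is the no-effect control and ±100 the full control effect.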 In outline:
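Compound effects on IL-6-induced STAT reporter activity were measured in ME-180 cells. After overnight culture, cells were co-treated with 40 pM IL-6 for 5 hrs before beta-lactamase substrate loading at room temperature.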

For assay [5], the target named is Glucocorticoid receptor (Homo sapiens) (UniProt P04150). In words: GR-GFP Redistribution (AID 450;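 active means compounds whose dose series gives a full or clear partial fitted curve of increased nuclear translocation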; further: potency means the concentration at half of the fitted maximal effect). As to conditions: U2OS GR-GFP nuclear translocation, laser cytometry, 2 h.
For assay [6] the target is unchanged. The experiment in a line: GR-EFC Redistribution (AID 451; calls by dose curve; further: potency means the concentration at half of the fitted maximal effect). The conditions noted are these: CHO-K1 GR-EFC translocation, beta-gal luminescence, 2 h. A digest of the protocol:
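Translocation of GR-ED fusion to nuclear EA restores b-gal, read by luminescence after 1 h room-temperature detection. Engineered CHO-K1 biosensor cells, 1,000/well, exposed 2 h at 37 C to titrations up to 46 uM final.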

The target in assay [7] is Mitogen-activated protein kinase 10 (Mus musculus) (UniProt Q61831). In words: JNK3 AlphaScreen Assay (AID 530).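 Further: kinase came from lysate of stimulated human HepG2 cells; signal reports phosphorylation of biotinylated GST-cJun 1-79 at Ser73 with 10 µM ATP; on the % scale 0 is the no-effect control and ±100 the full control effect.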 In outline: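 Kinase buffer: 20 mM Tris-HCl pH 7.6, 10 mM MgCl2, 1 mM DTT, 0.1 mM Na3VO4, 0.01% Tween-20; ATP 10 uM. Substrate biotin-GST-cJun(1-79), enzyme from activated HepG2 lysates. Detection by Ser73 phospho-antibody AlphaScreen.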
For orientation: Bead proximity is the source of the signal in Alpha formats.

For assay [8], the target named is 3',5'-cyclic-AMP phosphodiesterase 4B (Homo sapiens) (UniProt Q07343). In words: qHTS Assay for Inhibitors of PDE-IV (AID 607; active means well fitted activation curve with a large enough effect in the main read-out, with a control signal flat, not every such curve was filed as active; further: % of control where 0% means no effect). In outline: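 ACTOne HEK293 cells carry a modified cAMP-gated CNG channel and express endogenous PDE4; plated 1000 cells/well, compounds up to 22.9 uM final. Membrane-potential dye fluorescence (ex 535/em 590) was read; parental cells received 10 uM forskolin + 100 uM RO 20-1724.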
In general terms: In qHTS, concentration-response curves come from the screen itself.

The nature of assay [9]: qHTS Assay for Lipid Storage Modulators (AID 1519; calls by dose curve). The conditions noted are these: Drosophila S3 cells, BODIPY lipid droplet/cell ratio, laser cytometry, cells loaded with oleic acid; for activity change, negative = inhibition: at 25.7 µM (top of the series). A digest of the protocol: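 Cells seeded at 5,000 per well were treated with compounds over a concentration series and loaded with oleic acid (400 uM, as added). Lipid droplet fluorescence (488 nm excitation, 500-530 nm channel) was read by laser-scanning cytometry and normalized to 20 uM Triacsin C.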

Assay [10] concerns the target Ubiquitin carboxyl-terminal hydrolase 1 (Homo sapiens) (UniProt O94782). In words: Inhibitors of USP1/UAF1: Pilot qHTS (AID 504865; active means well fitted inhibition curve with a large enough effect;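 further: rhodamine fluorescence freed from ubiquitin-rhodamine substrate followed over time; top concentration of the series differs between compounds; on the % scale 0 is the no-effect control and ±100 the full control effect; nearly all actives have a fitted effect of over 35% in size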). A digest of the protocol: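 Deubiquitinase activity followed as kinetic rhodamine fluorescence release from 150 nM Ub-Rho. 1 nM USP1/UAF1 with compound, after 15 min room-temperature preincubation, in HEPES pH 7.8 buffer containing TCEP, EDTA, BSA and Tween-20.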

Assay [11] is described as follows: qHTS profiling for inhibitors of Plasmodium falciparum proliferation (AID 504749; active means well fitted inhibition curve with a large enough effect;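 further: 0% = DMSO vehicle and full inhibition = artemisinin control; nearly all actives have a fitted effect of over 60% in size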). The conditions noted are these: P. falciparum in erythrocytes, SYBR Green DNA, 72 h, at 12.8 µM (top of the series). In outline: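 In a 72 h erythrocytic culture (37 C, humidified, 5% CO2) at 2.5% hematocrit and 0.3% starting parasitemia, compounds were tested; SYBR Green I in detergent lysis buffer stained parasite DNA overnight.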

Setting [12] is: measured here: cell count channel max response.
[13] abbreviates: measured here: lipid channel max response.

The record followed here is PubChem BioAssay (NCATS).

Values joined by “and” are separate entries in the source; they are usually repeats but may differ in a detail not shown here. Identical values can stand only once. Inconclusive results are not listed. Active and inactive are the calls of the source. Unless noted, the call rests on the fitted dose curve; in most records, active means well fitted curve in either direction with a large enough effect (not every such curve was filed as active); inconclusive means small, poorly fitted or top-dose-only effect, or another doubt; inactive means flat fitted curve, though single readings scatter.

Chain of 3',5'-cyclic-AMP phosphodiesterase 4B (Homo sapiens) (Q07343 whole entry, looked up): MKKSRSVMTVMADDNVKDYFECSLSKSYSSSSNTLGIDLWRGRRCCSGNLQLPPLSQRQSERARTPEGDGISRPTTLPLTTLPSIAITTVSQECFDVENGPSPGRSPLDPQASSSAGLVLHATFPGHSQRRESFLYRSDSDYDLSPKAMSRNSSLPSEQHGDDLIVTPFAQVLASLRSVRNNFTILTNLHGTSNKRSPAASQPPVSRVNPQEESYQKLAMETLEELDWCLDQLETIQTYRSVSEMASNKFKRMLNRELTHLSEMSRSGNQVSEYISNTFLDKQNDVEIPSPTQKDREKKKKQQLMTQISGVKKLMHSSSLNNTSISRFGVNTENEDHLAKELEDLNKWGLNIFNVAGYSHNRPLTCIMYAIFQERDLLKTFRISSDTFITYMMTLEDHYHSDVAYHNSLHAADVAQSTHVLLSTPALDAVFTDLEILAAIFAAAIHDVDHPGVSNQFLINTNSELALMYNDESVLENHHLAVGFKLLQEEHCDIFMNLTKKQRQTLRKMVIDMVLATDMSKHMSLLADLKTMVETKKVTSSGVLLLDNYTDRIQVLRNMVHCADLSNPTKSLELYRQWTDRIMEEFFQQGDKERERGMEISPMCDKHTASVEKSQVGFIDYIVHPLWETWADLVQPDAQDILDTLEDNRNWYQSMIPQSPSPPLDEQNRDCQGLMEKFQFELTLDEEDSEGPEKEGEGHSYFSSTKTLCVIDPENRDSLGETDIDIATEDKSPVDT
Chain of Glucocorticoid receptor (Homo sapiens) (P04150 whole entry, looked up): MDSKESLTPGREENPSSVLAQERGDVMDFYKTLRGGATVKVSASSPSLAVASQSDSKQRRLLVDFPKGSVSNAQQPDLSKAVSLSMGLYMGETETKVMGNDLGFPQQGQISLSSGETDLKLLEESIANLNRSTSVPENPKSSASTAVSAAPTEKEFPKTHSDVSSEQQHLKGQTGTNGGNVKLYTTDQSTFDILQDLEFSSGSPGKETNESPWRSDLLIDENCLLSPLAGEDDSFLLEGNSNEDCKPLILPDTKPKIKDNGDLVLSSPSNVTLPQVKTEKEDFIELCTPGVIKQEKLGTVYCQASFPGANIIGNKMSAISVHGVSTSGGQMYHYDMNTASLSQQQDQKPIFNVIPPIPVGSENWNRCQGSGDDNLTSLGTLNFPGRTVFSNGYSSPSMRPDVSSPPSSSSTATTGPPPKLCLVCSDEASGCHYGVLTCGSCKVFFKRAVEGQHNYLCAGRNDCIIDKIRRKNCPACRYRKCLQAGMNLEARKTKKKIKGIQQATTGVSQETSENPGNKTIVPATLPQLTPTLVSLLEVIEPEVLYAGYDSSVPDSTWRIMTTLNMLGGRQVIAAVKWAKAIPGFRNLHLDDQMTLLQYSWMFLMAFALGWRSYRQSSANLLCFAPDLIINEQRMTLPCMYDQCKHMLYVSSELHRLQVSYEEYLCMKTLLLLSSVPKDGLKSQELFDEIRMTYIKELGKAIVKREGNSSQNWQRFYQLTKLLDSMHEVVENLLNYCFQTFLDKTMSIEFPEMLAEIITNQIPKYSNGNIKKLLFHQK
Chain of Ubiquitin carboxyl-terminal hydrolase 1 (Homo sapiens) (O94782 whole entry, looked up): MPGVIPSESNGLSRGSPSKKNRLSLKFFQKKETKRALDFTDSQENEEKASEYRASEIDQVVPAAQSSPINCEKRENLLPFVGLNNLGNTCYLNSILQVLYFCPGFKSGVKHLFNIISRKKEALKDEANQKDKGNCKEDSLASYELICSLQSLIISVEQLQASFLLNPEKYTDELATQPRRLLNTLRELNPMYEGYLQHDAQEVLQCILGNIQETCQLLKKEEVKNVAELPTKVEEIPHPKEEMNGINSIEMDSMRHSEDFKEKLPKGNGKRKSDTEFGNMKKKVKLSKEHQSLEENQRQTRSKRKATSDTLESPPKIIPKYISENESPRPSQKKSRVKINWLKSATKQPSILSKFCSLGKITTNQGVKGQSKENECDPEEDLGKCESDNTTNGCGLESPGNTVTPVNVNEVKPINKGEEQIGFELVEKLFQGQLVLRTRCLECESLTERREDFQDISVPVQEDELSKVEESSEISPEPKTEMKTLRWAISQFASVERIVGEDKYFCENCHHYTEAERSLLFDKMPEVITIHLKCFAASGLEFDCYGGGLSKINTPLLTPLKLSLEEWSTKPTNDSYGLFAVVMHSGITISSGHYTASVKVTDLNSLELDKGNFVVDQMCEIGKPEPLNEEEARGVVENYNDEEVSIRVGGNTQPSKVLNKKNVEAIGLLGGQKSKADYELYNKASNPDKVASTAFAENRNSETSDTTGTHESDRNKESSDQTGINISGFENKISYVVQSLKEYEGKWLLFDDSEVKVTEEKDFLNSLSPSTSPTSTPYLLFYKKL
Chain of Cytochrome P450 1A2 (Homo sapiens) (P05177 whole entry, looked up): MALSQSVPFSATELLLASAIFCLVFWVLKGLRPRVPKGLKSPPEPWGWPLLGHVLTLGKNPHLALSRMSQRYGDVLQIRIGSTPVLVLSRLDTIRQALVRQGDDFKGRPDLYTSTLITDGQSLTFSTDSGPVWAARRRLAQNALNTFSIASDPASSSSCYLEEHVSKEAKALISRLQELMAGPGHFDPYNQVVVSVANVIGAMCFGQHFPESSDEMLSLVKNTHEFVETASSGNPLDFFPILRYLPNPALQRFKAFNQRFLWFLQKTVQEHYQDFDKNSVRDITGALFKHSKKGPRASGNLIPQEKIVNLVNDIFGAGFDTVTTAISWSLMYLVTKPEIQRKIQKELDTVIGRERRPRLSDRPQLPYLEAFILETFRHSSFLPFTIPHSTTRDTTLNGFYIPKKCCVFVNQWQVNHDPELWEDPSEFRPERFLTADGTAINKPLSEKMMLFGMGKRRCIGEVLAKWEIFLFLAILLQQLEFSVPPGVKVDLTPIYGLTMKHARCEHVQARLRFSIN

Turning to `CN1[C@@H]2CCC[C@H]1CC(=O)C2`, the result in assay [1], in assay [4] and in assay [7] was inactive. Moreover, the Potency entry in assay [2], in assay [8] and in [10] was “inactive” each time. The results for the activity change, negative = inhibition in assay [3] and in assay [9] were -4.22% (inactive) and -2.47% (inactive), respectively. Further, the Potency in assay [5] and in assay [6] was > 20.6 µM (inactive) each time. The max response is -0.588% in assay [9] (setting [12]) and -3.94% in assay [9] (setting [13]).

`C=C[C@H]1CN2CC[C@@H]1C[C@H]2[C@@H](O)c1ccnc2ccccc12`: the outcome in assay [1], in assay [4] and in assay [7] was inactive. Moreover, the Potency result in [2], in assay [8] and in assay [10] was “inactive” each time. Moreover, the activity change, negative = inhibition was -25.9% (inactive) in assay [3]; -1.72% (inactive) and -4.09% (inactive) in assay [9]. Besides, the Potency in [5] and in [6] was > 20.6 µM (inactive) in each case. Moreover, the max response in assay [9] (setting [12]) is 9.79% and -10.1%; in assay [9] (setting [13]), 6.74% and -12.1%.

In the case of `C[C@@]12CC(=O)[C@H]3[C@@H](CCC4=CC(=O)CC[C@]43C)[C@H]1CCC2=O`, the result in assay [1], in [4] and in assay [7] was inactive. The Potency result in assay [2], in assay [8] and in [10] was “inactive” throughout. For the same compound, the activity change, negative = inhibition in assay [3] was 2.56% (inactive); in [9], -2.03% (inactive). For the same compound, the Potency in assay [5] and in assay [6] was > 20.6 µM (inactive) each time. The max response is -10.7% in [9] (setting [12]) and -12.2% in [9] (setting [13]).

As to `C[C@H](N)[C@@H](O)c1ccccc1`, the outcome in [1], in assay [4] and in assay [7] was inactive. Moreover, the Potency entry in [2], in assay [8] and in assay [10] was “inactive” each time. Besides, the activity change, negative = inhibition in assay [3] is 10.1% (inactive); in [9], 1.99% (inactive). Also, the Potency in [5] and in assay [6] was > 20.6 µM (inactive) in each case. Further, the max response worked out at 17% in [9] (setting [12]) and 20.5% in assay [9] (setting [13]). In addition, the figures for the activity, negative = inhibition in [11] (parasite line A) and in [11] (parasite line B) were -2.43% (inactive) and 9.04% (inactive), respectively.

Regarding `Clc1ccc(CS[C@@H](Cn2ccnc2)c2ccc(Cl)cc2Cl)cc1`, the outcome in assay [1] was inactive. In addition, the activity change, negative = inhibition in assay [9] is -2.77% (inactive). In addition, the max response is -14.6% in assay [9] (setting [12]) and -18.3% in assay [9] (setting [13]).

Take `CC(C)(C)NC[C@H](O)c1cc(Cl)c(N)c(Cl)c1`: the outcome in assay [1], in assay [4] and in assay [7] was inactive. Moreover, the Potency entry in assay [2], in assay [8] and in assay [10] was “inactive” in each case. In addition, the values for the activity change, negative = inhibition in assay [3] and in [9] were -7.65% (inactive) and -0.0671% (inactive), respectively. In addition, the figures for the max response in [9] (setting [12]) and in assay [9] (setting [13]) were 1.84% and 2.72%, respectively.
